BAZ2B inh: qHTS Assay for Inhibitors of BAZ2B; AlphaScreen BAZ2B-H3K14Ac peptide displacement; Potency, µM (titrated, usually from 114 µM), inactives show at the highest dose activity change, negative = inhibition, hits mostly inhibitors; hit rate 4.4% among 360,000; note: potency is the fitted concentration of half-maximal effect; % is set by controls: 0 for no effect and ±100 for the full control effect; nearly all actives have a fitted effect of over 60% in size
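AlphaScreen luminescence quantifies BAZ2B engagement of H3K14Ac peptide; the protein and biotinylated peptide are both at 50 nM final, buffer PBS pH 7.4 with 0.01% Tween-20, all steps at room temperature.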
G9a block: qHTS Assay for Inhibitors of Histone Lysine Methyltransferase G9a; G9a H3K9 monomethylation, AlphaScreen, 2 h; Potency, µM (doses to about 102 µM), inactives show at the highest dose activity, negative = inhibition, usual class: inhibitors; hit rate 8.8% among 350,000; AID 504332, 2011; note: potency is the fitted concentration of half-maximal effect; % is set by controls: 0 for no effect and ±100 for the full control effect; nearly all actives have a fitted effect of over 75% in size
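Methyltransferase reactions run at room temperature for 2 h (20 nM enzyme, 500 nM biotin-H3K9 peptide, 20 uM SAM) after a 15 min compound preincubation; product detected by AlphaScreen beads and anti-H3K9me1 antibody.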
HP1b chromo inh: HTS for Inhibitors of HP1-beta Chromodomain Interactions with Methylated Histone Tails. AlphaScreen HP1-beta / biotin-H3K9me3 peptide binding. AID 540317, 2011. Chromobox protein homolog 1 (Homo sapiens), P83916. hit rate 0.56% among 390,000. Potency, µM (highest dose often 114 µM), for inactives: at the top dose activity change, negative = inhibition, usual class: inhibitors; note: potency is the fitted concentration of half-maximal effect; nearly all actives have a fitted effect of over 70% in size
Target sequence (P83916 whole entry, looked up): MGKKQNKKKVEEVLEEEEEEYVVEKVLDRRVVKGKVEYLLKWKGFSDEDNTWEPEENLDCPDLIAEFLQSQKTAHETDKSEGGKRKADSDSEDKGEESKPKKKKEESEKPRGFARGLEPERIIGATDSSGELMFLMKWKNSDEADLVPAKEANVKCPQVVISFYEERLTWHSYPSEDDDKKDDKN
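HP1-beta protein (50 nM final) preincubated 30 min at room temperature with biotinylated H3(1-18)K9me3 peptide (50 nM) in PBS pH 7.4, 0.01% Tween-20, then compound added for 30 min. AlphaScreen streptavidin donor/nickel chelate acceptor beads (10 ug/mL final), 30 min dark, luminescence read.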
L3MBTL1 inh: qHTS Assay for the Inhibitors of L3MBTL1. AlphaScreen L3MBTL1–H3K9me1 peptide binding. hit rate 0.66% among 230,000. Lethal(3)malignant brain tumor-like protein 1 (Homo sapiens), Q9Y468. AID 485360, 2010. Potency, µM (titrated, usually from 57.1 µM), without a hit: at the top dose activity, negative = inhibition, hits mostly inhibitors; note: potency is the fitted concentration of half-maximal effect; % is set by controls: 0 for no effect and ±100 for the full control effect; nearly all actives have a fitted effect of over 60% in size
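AlphaScreen assay: L3MBTL1 (50 nM final) was preincubated 30 min at room temperature with biotinylated H3(1-15)K9me1 peptide (75 nM final), then 30 min with library compounds; streptavidin donor and nickel chelate acceptor beads (10 ug/mL final) added, 30 min dark.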
PI5P4K alpha inh: qHTS for Inhibitors of phosphatidylinositol 5-phosphate 4-kinase (PI5P4K); Phosphatidylinositol 5-phosphate 4-kinase type-2 alpha (Homo sapiens), P48426; PI5P4Kalpha enzyme, ADP-Glo luminescence, 60 min; active compounds read low; max response, %; hit rate 1.2% among 330,000; AID 652105, 2013; active = max response of -50% or lower; inconclusive = between -30% and -50%; inactive = -30% or higher; note: value at the top dose of about 77 µM; % is set by controls: 0 for no effect and ±100 for the full control effect
Target sequence (P48426 whole entry, looked up): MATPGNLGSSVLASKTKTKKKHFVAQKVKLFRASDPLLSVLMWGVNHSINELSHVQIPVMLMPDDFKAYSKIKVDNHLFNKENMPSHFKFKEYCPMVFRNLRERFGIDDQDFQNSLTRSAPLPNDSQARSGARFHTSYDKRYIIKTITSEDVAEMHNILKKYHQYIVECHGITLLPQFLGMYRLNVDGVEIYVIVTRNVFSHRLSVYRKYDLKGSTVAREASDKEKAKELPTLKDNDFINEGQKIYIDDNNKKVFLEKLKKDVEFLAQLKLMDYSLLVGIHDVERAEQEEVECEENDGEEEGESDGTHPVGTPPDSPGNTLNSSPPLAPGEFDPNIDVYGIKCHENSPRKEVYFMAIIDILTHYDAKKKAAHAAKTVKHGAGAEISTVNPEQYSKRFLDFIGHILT
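Reactions run in 0.038 M HEPES pH 7.4, 0.28 mM EGTA, 0.1% CHAPS and 5% DMSO, with PI5P4Kalpha, substrate, compound and 5 microM ATP final, one hour at room temperature. Readout is ADP-Glo luminescence.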
JMJD2A Tudor: qHTS Assay for Inhibitors of JMJD2A-Tudor Domain; AlphaScreen JMJD2A-Tudor / H3K4me3 peptide binding; Potency, µM (doses to about 114 µM), for the others: at the top dose activity change, negative = inhibition, actives largely listed as inhibitors; hit rate 4.4% among 390,000; note: potency is the fitted concentration of half-maximal effect; % is set by controls: 0 for no effect and ±100 for the full control effect; nearly all actives have a fitted effect of over 50% in size
* hit, by the source's call; [ ] = another dose, or the depositor's remark. A selection: hits, their analogues and other compounds. The true share with any hit is near 11%. Unless noted, calls come from the whole dose curve; as a rule, active = well fitted inhibition curve with a large enough effect; inconclusive = small, poorly fitted or top-dose-only effect; inactive = no such curve, though single readings can be large or run the other way.

Screening Cc1nn(CCC(N)=S)c2nc(-c3cccs3)cc(C(F)(F)F)c12 returned BAZ2B inh -19.6%, G9a block 10µM*, HP1b chromo inh -19.7%, L3MBTL1 inh 0.4%, PI5P4K alpha inh -4.9 and JMJD2A Tudor -10.4%.
`O=C(COc1ccc([N+](=O)[O-])cc1)Nc1nnc(-c2cccnc2)s1` gave BAZ2B inh inconclusive, G9a block inconclusive, HP1b chromo inh 12.0%, L3MBTL1 inh inconclusive, PI5P4K alpha inh -65.9* and JMJD2A Tudor inconclusive.
COc1ccc(C(C)=O)cc1COC(=O)CCNS(=O)(=O)c1ccc(C)cc1 was read as BAZ2B inh 8.4%, G9a block 50.1µM*, HP1b chromo inh -0.7%, L3MBTL1 inh -3.1%, PI5P4K alpha inh -1.5 and JMJD2A Tudor -9.5%.
For Cc1ccccc1NC(=O)CSc1ccsc1[N+](=O)[O-] the results were BAZ2B inh 39.8µM*, G9a block inconclusive, HP1b chromo inh inconclusive, L3MBTL1 inh 25.1µM*, PI5P4K alpha inh -89.7* and JMJD2A Tudor 25.1µM*.
Cc1cc(C)c(OCC(=O)N(Cc2ccco2)Cc2ccco2)c(C)c1 was read as BAZ2B inh -16.0%, G9a block -4.7%[59 µM], HP1b chromo inh 22.2% and JMJD2A Tudor -31.1%.
For O=C(OCC#CCSc1nnc(-c2cccc3ccccc23)o1)c1ccc(F)nc1 the results were JMJD2A Tudor 19.7%.
CC(C)(c1ccccc1)c1ccc(OCCCNCCO)cc1 was read as BAZ2B inh 56.2µM*, G9a block -23.1%[12.7 µM], HP1b chromo inh -6.7%, PI5P4K alpha inh 6.0 and JMJD2A Tudor -15.3%[11.4 µM].
Cc1cc(OCC(=O)NCCO)cc(C)c1Cl was read as BAZ2B inh 7.6%, G9a block -7.3%[59 µM], HP1b chromo inh 14.8%, L3MBTL1 inh 1.1%, PI5P4K alpha inh 6.1 and JMJD2A Tudor 89.1µM*.
Screening COCCCNc1oc(COc2ccc(Cl)cc2Cl)nc1C#N returned BAZ2B inh -37.4%, G9a block 31.6µM*, HP1b chromo inh -23.7%, L3MBTL1 inh -14.4%, PI5P4K alpha inh 6.8 and JMJD2A Tudor inconclusive.
`C=CCc1ccccc1OCC(O)CN1CCN(C(=O)OCC)CC1` (configuration not stated) gave BAZ2B inh 20.6%, G9a block 29.1%[2.33 µM], HP1b chromo inh 19.5%, L3MBTL1 inh 44.1%, PI5P4K alpha inh -3.9 and JMJD2A Tudor -11.5%.
`COc1cccc(N(C(=O)c2ccco2)C(C(=O)NC2CCCC2)c2ccc(N(C)C)cc2)c1` (configuration not stated) gave BAZ2B inh inconclusive, G9a block inconclusive, HP1b chromo inh inconclusive, L3MBTL1 inh -14.3%, PI5P4K alpha inh -2.0 and JMJD2A Tudor inconclusive.
For C=CCn1c(O)c(N=NC(=O)OCC)c2ccccc21 the results were BAZ2B inh -27.4%, G9a block 11.6%[59 µM], HP1b chromo inh 17.5%, L3MBTL1 inh 3.0%, PI5P4K alpha inh 8.8 and JMJD2A Tudor -17.6%.
`Cc1ccc(S(=O)(=O)CC(=O)Nc2nnc(C(C)(C)C)s2)cc1` gave BAZ2B inh 3.8%, G9a block 22.4µM*, HP1b chromo inh -14.1%, PI5P4K alpha inh -8.8 and JMJD2A Tudor inconclusive.
For CC(=O)Nc1ccc(NC(=O)c2cc([N+](=O)[O-])cc([N+](=O)[O-])c2)cc1 the results were BAZ2B inh inconclusive, G9a block 50.1µM*, HP1b chromo inh 27.4%, L3MBTL1 inh 3.1%, PI5P4K alpha inh -5.4 and JMJD2A Tudor -29.2%.
Screening CCOC(=O)c1nnn(-c2ccccc2C#N)c1C returned BAZ2B inh -12.2%, G9a block -8.9%[12.7 µM], HP1b chromo inh 38.7%, L3MBTL1 inh 8.2%, PI5P4K alpha inh 0.7 and JMJD2A Tudor 21.4%.
`Cc1nc2ccccc2n1/N=C/c1ccc([N+](=O)[O-])s1` gave BAZ2B inh -32.6%, G9a block 50.1µM*, HP1b chromo inh -22.9%, L3MBTL1 inh -18.2%, PI5P4K alpha inh -5.8 and JMJD2A Tudor -18.9%.
Screening CNC1C(O)C(OC2C(N)CC(N)C(OC3OC(CN)=CCC3N)C2O)OCC1(C)O (configuration not stated) returned G9a block 2.0%[12.7 µM].
For COc1cc(C(C(=O)NC2CCCC2)N(Cc2ccco2)C(=O)c2snc(C(N)=O)c2N)cc(OC)c1OC (configuration not stated) the results were BAZ2B inh 2.3%, G9a block -7.0%, HP1b chromo inh 10.6%, PI5P4K alpha inh 8.2 and JMJD2A Tudor -9.4%.
For CCCCN(C)CCNC(=O)c1nn(-c2ccc(OC)c(Cl)c2)c(=O)c2c1c1ccccc1n2C the results were G9a block 1.2%[59 µM], HP1b chromo inh 33.7% and JMJD2A Tudor -26.0%.
Screening Oc1[nH]c2ccccc2c1N=Nc1ccccn1 returned HP1b chromo inh 28.6%, PI5P4K alpha inh -0.4 and JMJD2A Tudor -25.7%.
Screening COC(=O)c1c(NC(=O)C2CC=CCC2C(=O)O)sc(C(N)=O)c1C (configuration not stated) returned BAZ2B inh -4.9%, G9a block 17.8µM*, HP1b chromo inh 10.4%, PI5P4K alpha inh -20.0 and JMJD2A Tudor -23.6%.
`Cc1cccc(-c2nc3ccccc3c(=O)n2NC(=S)N(C)C)c1` gave BAZ2B inh -5.3%, G9a block 8.91µM*, HP1b chromo inh -46.9%, L3MBTL1 inh 7.5%, PI5P4K alpha inh inconclusive and JMJD2A Tudor 89.1µM*.
`COc1ccc(CNC(=O)Cc2ccc(NC(=O)N3CCSc4ncccc43)cc2)cc1OC` gave BAZ2B inh -4.8%, G9a block -3.7%[59 µM], HP1b chromo inh 0.8% and JMJD2A Tudor -8.3%.
Screening Cc1ccc(N2C(=O)[C@@H]3C(c4cccnc4)=NO[C@@H]3C2=O)cc1 returned BAZ2B inh -4.8%, G9a block -14.8%[12.7 µM], HP1b chromo inh 21.8%, L3MBTL1 inh 33.2%, PI5P4K alpha inh -1.5 and JMJD2A Tudor -20.6%.
Screening O=C(CSc1nnc(C2CC2)n1Cc1ccccc1)c1ccc(S(=O)(=O)N2CCOCC2)cc1 returned BAZ2B inh 0.6%, G9a block 3.16µM*, HP1b chromo inh 41.7%, L3MBTL1 inh 8.0%, PI5P4K alpha inh -8.5 and JMJD2A Tudor -35.0%.
For CCc1ccc(NC(=O)CSC2=Nc3ccccc3C3=NC(CC(=O)NCc4ccc5c(c4)OCO5)C(=O)N23)cc1 (configuration not stated) the results were BAZ2B inh -19.8%, G9a block 10.7%[59 µM], HP1b chromo inh 27.8% and JMJD2A Tudor -23.3%.
Screening COc1cc(C(=O)N/N=C(\C)Cc2ccccc2)cc(OC)c1OC returned BAZ2B inh -7.8%, G9a block 13.5%, HP1b chromo inh 11.2%, L3MBTL1 inh 9.7%, PI5P4K alpha inh 0.3 and JMJD2A Tudor 8.91µM*.
